This note sets out measurements from ChEMBL document CHEMBL1961873, “Compounds: GSK PKIS; Assays: Nanosyn kinase panel” (2012).

In assay [1] the target is Tyrosine-protein kinase CSK (Homo sapiens) (UniProt P41240). As to conditions: at 1 µM.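 Note: each value is an averaged inhibition reading.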
For assay [2], the target named is T1, Discoidin domain-containing receptor 2 (Homo sapiens) (UniProt Q16832).
T1 sequence (whole entry): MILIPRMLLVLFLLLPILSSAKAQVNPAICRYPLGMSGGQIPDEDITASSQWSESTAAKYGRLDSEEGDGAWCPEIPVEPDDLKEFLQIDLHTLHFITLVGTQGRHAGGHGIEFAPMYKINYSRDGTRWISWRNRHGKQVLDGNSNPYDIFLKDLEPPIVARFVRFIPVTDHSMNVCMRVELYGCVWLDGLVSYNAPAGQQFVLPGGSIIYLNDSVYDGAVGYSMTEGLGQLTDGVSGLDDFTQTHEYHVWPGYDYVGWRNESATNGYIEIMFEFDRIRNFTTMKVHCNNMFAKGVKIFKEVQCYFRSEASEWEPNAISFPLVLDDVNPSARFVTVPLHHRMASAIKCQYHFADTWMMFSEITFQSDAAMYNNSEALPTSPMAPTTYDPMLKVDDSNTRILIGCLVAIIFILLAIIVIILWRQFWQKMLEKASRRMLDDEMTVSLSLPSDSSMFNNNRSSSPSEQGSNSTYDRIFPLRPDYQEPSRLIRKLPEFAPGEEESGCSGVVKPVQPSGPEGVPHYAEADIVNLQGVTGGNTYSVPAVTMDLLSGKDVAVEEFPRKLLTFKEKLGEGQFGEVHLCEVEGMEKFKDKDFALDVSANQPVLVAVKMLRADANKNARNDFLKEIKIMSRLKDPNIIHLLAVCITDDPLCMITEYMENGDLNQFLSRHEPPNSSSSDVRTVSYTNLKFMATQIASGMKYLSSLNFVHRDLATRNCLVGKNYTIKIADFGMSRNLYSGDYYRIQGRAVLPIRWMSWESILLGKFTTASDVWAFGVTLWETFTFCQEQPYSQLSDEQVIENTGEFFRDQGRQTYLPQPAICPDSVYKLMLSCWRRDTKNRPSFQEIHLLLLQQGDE
As to conditions: at 0.1 µM.

Assay [3] has as its target T1, Discoidin domain-containing receptor 2 (Homo sapiens). As to conditions: at 1 µM.
Assay [4] concerns the target Epidermal growth factor receptor (Homo sapiens) (UniProt P00533). The settings on record: at 0.1 µM.
Assay [5] shares this target. The settings on record: at 1 µM.
Assay [6] has as its system Epidermal growth factor receptor (Homo sapiens), P00533 [L858R]. The settings on record: at 0.1 µM.
Assay [7] shares this test system. The settings on record: at 1 µM.
In assay [8] the test system is Epidermal growth factor receptor (Homo sapiens), P00533 [L861Q]. As to conditions: at 0.1 µM.
Chain of Epidermal growth factor receptor (Homo sapiens), P00533 [L861Q] (P00533 whole entry L861Q): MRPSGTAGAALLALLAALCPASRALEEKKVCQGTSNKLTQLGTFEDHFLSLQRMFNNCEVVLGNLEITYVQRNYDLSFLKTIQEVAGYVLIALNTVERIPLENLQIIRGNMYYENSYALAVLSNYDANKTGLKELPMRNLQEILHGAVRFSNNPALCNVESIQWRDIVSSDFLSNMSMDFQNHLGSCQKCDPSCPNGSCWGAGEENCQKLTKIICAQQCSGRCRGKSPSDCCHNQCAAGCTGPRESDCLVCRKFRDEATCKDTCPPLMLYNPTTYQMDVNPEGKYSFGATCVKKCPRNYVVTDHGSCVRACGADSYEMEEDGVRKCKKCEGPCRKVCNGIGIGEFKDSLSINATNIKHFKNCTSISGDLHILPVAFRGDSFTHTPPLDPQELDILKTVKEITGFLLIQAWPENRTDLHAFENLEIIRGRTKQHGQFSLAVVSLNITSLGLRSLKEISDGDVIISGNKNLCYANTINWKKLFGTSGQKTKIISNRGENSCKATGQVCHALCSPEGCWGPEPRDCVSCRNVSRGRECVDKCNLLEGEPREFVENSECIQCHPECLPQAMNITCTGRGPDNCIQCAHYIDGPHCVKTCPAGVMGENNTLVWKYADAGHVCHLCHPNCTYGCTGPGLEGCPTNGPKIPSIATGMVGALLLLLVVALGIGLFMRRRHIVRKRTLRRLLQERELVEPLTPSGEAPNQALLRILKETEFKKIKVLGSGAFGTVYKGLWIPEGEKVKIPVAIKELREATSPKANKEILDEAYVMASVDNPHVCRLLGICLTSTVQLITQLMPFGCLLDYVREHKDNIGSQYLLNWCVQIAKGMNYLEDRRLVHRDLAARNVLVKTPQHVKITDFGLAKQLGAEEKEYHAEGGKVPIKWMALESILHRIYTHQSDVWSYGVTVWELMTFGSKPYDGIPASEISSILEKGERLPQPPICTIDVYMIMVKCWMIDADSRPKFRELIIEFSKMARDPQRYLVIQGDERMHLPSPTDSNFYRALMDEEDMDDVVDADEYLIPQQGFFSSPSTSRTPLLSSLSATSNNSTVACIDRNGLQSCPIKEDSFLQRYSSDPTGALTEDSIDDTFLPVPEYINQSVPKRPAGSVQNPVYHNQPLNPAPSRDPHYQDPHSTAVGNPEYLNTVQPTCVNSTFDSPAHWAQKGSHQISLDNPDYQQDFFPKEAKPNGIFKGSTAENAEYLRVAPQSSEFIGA
For assay [9] the test system is unchanged. As to conditions: at 1 µM.
Assay [10] has as its system Epidermal growth factor receptor (Homo sapiens), P00533 [T790M]. The settings on record: at 0.1 µM.
The test system is the same in assay [11]. The settings on record: at 1 µM.
For assay [12], the system named is Epidermal growth factor receptor (Homo sapiens), P00533 [L858R,T790M]. The settings on record: at 0.1 µM.
Chain of Epidermal growth factor receptor (Homo sapiens), P00533 [L858R,T790M] (P00533 whole entry T790M/L858R, looked up): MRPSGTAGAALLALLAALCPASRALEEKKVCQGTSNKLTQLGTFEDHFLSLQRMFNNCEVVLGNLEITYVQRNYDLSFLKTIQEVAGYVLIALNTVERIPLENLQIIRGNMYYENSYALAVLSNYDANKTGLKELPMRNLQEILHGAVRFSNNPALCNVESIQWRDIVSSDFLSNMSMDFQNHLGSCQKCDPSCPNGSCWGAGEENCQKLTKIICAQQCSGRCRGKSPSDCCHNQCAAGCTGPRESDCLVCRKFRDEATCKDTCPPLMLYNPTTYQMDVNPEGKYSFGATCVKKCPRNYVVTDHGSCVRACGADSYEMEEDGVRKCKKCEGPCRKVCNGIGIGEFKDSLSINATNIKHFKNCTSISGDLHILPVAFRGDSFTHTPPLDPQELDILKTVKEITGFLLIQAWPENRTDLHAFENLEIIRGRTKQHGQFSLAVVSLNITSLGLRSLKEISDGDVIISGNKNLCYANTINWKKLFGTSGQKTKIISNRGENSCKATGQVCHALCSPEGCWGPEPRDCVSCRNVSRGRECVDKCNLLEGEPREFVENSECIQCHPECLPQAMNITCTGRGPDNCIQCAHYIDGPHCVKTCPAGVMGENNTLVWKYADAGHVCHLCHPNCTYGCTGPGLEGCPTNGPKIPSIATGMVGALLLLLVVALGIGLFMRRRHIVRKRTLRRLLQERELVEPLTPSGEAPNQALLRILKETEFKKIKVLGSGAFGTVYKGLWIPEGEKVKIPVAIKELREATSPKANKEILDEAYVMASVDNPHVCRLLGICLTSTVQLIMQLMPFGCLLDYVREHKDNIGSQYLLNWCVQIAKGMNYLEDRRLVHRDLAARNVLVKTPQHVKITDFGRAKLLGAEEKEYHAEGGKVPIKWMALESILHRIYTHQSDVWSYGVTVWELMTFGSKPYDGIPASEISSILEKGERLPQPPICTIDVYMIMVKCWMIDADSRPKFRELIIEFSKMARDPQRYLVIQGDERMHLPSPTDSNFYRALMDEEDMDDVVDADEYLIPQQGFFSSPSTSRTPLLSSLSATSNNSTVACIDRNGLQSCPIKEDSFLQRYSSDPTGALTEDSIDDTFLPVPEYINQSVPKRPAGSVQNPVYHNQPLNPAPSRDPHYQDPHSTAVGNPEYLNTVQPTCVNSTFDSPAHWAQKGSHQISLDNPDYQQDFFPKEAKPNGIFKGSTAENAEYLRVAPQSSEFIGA
Assay [13] shares this test system. As to conditions: at 1 µM.
For assay [14], the target named is Ephrin type-A receptor 2 (Homo sapiens) (UniProt P29317). As to conditions: at 0.1 µM.
Assay [15] shares this target. The settings on record: at 1 µM.
Assay [16] addresses T2, Ephrin type-A receptor 3 (Homo sapiens) (UniProt P29320).
T2 sequence (whole entry): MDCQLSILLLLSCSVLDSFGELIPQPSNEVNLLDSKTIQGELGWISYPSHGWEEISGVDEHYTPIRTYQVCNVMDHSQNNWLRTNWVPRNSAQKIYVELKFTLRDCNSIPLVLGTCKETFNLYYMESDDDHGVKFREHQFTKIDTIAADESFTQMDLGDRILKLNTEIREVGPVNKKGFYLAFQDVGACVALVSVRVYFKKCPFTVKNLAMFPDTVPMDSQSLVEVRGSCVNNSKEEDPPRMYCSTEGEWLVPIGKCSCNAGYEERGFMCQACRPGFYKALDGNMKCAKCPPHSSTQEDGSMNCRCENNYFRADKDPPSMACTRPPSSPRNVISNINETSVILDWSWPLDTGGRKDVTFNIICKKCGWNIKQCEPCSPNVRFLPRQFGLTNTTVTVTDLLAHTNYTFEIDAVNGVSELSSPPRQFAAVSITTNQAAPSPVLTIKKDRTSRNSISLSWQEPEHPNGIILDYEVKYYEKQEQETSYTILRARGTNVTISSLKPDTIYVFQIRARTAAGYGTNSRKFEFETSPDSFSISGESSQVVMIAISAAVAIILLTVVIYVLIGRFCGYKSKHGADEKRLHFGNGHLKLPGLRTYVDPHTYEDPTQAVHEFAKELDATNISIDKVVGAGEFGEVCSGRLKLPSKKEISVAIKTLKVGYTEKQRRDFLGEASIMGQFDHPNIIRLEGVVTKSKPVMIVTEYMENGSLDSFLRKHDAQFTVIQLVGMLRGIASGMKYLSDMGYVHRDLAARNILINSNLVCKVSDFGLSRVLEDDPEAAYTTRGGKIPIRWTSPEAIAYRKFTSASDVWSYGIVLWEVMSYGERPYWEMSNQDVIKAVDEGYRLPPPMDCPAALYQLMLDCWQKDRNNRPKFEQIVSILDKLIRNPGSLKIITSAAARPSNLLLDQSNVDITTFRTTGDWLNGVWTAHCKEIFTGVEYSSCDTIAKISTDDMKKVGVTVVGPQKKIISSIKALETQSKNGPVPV
The settings on record: at 0.1 µM.

For assay [17], the target named is T2, Ephrin type-A receptor 3 (Homo sapiens). As to conditions: at 1 µM.
For assay [18], the target named is Ephrin type-A receptor 4 (Homo sapiens) (UniProt P54764). As to conditions: at 0.1 µM.
Chain of Ephrin type-A receptor 4 (Homo sapiens) (P54764 whole entry): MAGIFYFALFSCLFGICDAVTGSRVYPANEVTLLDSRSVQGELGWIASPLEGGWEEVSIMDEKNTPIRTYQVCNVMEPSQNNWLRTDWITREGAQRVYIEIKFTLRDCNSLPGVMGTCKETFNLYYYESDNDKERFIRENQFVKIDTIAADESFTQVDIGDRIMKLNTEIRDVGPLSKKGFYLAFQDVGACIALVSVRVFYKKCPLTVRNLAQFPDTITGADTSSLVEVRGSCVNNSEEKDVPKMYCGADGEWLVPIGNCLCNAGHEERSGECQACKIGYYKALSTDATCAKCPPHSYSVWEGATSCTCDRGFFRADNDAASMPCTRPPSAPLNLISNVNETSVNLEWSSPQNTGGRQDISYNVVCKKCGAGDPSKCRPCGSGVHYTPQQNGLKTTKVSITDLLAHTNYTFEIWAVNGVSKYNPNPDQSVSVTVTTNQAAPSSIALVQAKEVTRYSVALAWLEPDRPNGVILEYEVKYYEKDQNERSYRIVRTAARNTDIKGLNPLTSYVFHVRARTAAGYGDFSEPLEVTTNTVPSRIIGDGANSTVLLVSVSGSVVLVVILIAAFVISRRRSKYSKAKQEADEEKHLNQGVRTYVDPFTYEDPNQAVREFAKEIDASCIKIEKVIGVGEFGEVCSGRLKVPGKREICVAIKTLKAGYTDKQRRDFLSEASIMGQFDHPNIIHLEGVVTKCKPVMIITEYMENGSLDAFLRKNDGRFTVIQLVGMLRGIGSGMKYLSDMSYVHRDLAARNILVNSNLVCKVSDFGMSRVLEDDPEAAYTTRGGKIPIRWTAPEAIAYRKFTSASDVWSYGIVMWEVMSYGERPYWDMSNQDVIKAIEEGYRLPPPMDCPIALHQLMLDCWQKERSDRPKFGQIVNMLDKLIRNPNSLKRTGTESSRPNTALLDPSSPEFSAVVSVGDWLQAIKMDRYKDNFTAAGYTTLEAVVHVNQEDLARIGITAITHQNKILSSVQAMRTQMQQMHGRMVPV
The target is the same in assay [19]. As to conditions: at 1 µM.
The target in assay [20] is T3, Ephrin type-B receptor 2 (Homo sapiens) (UniProt P29323).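 Note: reported as mean inhibition of EPHB2, from the GSK PKIS dataset.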
T3 sequence (whole entry): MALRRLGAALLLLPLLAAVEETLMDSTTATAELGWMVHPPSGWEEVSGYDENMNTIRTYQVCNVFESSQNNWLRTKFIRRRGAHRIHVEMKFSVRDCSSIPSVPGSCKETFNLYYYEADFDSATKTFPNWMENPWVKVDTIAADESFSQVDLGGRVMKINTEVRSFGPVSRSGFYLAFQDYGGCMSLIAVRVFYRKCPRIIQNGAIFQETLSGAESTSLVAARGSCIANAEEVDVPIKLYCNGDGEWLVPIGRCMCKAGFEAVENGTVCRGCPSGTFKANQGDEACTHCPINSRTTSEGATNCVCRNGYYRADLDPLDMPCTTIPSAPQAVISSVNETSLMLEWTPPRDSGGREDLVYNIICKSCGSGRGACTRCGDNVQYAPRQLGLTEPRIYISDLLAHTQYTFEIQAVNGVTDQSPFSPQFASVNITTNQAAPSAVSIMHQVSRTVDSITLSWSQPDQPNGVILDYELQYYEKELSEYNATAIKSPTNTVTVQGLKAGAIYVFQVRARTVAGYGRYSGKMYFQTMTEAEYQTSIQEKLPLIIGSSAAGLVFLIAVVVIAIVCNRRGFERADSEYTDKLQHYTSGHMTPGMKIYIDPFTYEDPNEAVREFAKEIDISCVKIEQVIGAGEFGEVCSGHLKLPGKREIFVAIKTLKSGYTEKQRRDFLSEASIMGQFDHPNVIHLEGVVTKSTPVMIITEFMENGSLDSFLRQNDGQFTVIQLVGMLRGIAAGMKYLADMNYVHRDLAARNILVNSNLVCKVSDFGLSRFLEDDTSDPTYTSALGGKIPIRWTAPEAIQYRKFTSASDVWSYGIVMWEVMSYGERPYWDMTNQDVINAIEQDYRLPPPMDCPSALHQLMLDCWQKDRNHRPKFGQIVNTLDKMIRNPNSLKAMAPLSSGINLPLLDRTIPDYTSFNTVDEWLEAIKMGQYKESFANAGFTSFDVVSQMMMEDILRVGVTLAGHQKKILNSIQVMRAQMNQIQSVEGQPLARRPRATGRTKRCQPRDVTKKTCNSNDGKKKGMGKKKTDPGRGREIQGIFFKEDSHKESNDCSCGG
As to conditions: at 0.1 µM.

Chain of Epidermal growth factor receptor (Homo sapiens), P00533 [L858R] (P00533 whole entry L858R): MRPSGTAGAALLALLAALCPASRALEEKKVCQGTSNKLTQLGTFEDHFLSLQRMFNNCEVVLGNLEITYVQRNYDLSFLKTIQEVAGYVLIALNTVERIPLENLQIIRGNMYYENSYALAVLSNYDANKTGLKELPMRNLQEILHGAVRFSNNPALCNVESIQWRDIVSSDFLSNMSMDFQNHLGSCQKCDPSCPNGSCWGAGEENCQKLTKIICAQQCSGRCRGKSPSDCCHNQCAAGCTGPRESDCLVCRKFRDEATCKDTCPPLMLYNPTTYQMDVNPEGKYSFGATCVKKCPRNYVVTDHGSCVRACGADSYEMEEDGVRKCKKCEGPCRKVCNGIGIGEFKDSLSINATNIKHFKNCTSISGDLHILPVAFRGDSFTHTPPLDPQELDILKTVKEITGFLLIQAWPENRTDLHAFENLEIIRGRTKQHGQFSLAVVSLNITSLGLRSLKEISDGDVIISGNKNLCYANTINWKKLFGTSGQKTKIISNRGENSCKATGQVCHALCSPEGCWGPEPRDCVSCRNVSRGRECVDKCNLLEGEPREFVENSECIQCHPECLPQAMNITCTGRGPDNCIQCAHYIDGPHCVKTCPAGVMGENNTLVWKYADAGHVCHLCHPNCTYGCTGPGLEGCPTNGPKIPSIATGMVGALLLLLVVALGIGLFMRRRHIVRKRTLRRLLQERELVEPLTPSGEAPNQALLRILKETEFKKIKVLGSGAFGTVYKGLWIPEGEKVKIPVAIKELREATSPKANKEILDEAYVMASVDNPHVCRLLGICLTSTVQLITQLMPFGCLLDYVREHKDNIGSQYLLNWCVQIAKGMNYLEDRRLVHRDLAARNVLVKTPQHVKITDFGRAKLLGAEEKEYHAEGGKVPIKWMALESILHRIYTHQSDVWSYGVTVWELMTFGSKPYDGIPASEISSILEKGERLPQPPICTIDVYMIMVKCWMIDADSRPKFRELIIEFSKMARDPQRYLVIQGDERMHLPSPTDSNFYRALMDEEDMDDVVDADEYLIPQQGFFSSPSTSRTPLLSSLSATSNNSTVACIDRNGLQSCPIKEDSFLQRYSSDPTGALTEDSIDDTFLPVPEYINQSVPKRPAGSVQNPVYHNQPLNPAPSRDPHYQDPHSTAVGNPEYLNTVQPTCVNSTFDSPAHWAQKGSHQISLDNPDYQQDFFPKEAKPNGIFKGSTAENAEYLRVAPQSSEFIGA
Chain of Tyrosine-protein kinase CSK (Homo sapiens) (P41240 2-450 limits assumed): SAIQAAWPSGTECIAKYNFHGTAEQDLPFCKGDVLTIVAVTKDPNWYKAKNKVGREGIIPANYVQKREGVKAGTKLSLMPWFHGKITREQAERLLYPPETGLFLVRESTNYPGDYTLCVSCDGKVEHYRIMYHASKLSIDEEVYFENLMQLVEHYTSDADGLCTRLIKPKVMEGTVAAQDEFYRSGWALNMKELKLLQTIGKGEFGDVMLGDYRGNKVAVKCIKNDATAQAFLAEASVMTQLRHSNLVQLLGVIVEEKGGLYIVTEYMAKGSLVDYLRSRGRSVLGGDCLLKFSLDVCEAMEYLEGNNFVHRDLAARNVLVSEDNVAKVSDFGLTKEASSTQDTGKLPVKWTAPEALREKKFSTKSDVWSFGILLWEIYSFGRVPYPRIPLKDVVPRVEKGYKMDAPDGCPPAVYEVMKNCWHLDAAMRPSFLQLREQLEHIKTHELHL

Take `COc1cc(Nc2ncc3c(C)nc(-c4cccc(Oc5ccccc5)c4)n3n2)cc(OC)c1OC`: the inhibition (as a rule, the drop in the measured response relative to a control, in per cent) in assay [1] was 0.83%; in assay [2], 1.95%; in [3] it was 0.6%; in assay [4] it was -0.83%; in [5] it was 3.44%; in [6] it was 2.38%. Besides, the inhibition in [7] is 1.65%; in assay [8], 0.98%; in [9], -0.89%; in assay [10], 1.28%; in assay [11] it was -1.01%; in assay [12] it was 1.23%. Further, the inhibition in [13] was -0.96%; in assay [14], 1.16%; in assay [15], -0.33%; in assay [16], 3.2%; in [17], 1.56%; in assay [18] it was 5.4%. Moreover, the inhibition in [19] was 3.74%; in assay [20], 4.87%.

In the case of `CCc1cccc(CC)c1/C=C/c1cncc(C(=O)NC)c1`, the inhibition came out at 0.54% in [1]; 1.3% in [2]; 6.62% in assay [3]; 3.24% in assay [4]; 6.32% in assay [5]; 4.88% in [6]. Moreover, the inhibition is 3.92% in assay [7]; 1.32% in assay [8]; 2.46% in assay [9]; 2.4% in assay [10]; -0.11% in assay [11]; 1.59% in [12]. Besides, the inhibition in assay [13] is 4.31%; in [14] it was 3.59%; in assay [15], 2.3%; in [16], 2.96%; in [17] it was 2.85%; in [18], 5.38%. The inhibition turned out to be 5.6% in assay [19] and 7.22% in assay [20].

For `Fc1ccc(-c2c(-c3ccncc3)nc3n2CCS3)cc1`, the inhibition in assay [1] is 5.05%; in [2] it was 0.56%; in [3], -0.39%; in [4], -4.84%; in assay [5] it was -0.06%; in [6], 3.61%. The inhibition in [7] was 22.2%; in [8] it was 1.81%; in assay [9], 1.46%; in assay [10] it was 1.14%; in assay [11], 1.49%; in assay [12] it was 2.41%. In addition, the inhibition in [13] was 2.54%; in [14], -5.85%; in assay [15], -4.53%; in [16], -0.6%; in assay [17], 0.35%; in [18], 6.26%. Also, the inhibition came out at 8.11% in assay [19] and 1.66% in assay [20].

Consider `c1ccc(Oc2ccc(Nc3ncc(-c4ccccc4)o3)cc2)cc1`, for which the inhibition in assay [1] is 1.07%; in [2], 0.51%; in assay [3], 0.6%; in assay [4] it was 1.92%; in assay [5], 3.79%; in assay [6], 1.22%. In addition, the inhibition was 0.93% in assay [7]; 1.49% in assay [8]; 3.06% in [9]; 0.57% in assay [10]; 0.24% in [11]; -0.18% in assay [12]. The inhibition is 4.16% in assay [13]; -2.63% in [14]; -2.48% in assay [15]; 2.07% in [16]; 2.91% in assay [17]; 4.49% in assay [18]. Besides, the inhibition in assay [19] turned out to be 4.79%; in assay [20], 7.5%.

Take `COc1ccc2ncn(-c3cc(O[C@H](C)c4ccccc4Cl)c(C(N)=O)s3)c2c1`: the inhibition is 4.14% in [1]; 1.2% in assay [2]; 0.87% in [3]; -5.57% in assay [4]; -2.35% in assay [5]; 0.76% in assay [6]. Also, the inhibition in assay [7] was found to be 6.08%; in [8], 3.26%; in [9] it was 1.91%; in [10], 1.16%; in assay [11], 1.63%; in [12] it was 1.69%. The inhibition in assay [13] is 4.57%; in assay [14], -1.86%; in assay [15], -2.71%; in assay [16], -1.12%; in assay [17] it was 1.39%; in assay [18], 6.03%. Besides, the inhibition was determined as 9.66% in [19] and 6.75% in [20].

For `Fc1ccc(-c2ncn(CCCN3CCOCC3)c2-c2ccncc2)cc1`, the inhibition was -6.18% in assay [1]; 0.11% in assay [2]; -0.13% in assay [3]; 0.44% in [4]; 1.09% in [5]; -0.51% in [6]. For the same compound, the inhibition in assay [7] was -2.87%; in assay [8], -1.64%; in [9], -2.82%; in assay [10] it was -1.82%; in assay [11], -1.55%; in assay [12], -3.9%. The inhibition in [13] was determined as 1.72%; in assay [14], 0.95%; in [15], 1.3%; in assay [16] it was 1.04%; in assay [17] it was 0.84%; in assay [18], 1.1%. Moreover, the results for the inhibition in assay [19] and in assay [20] were -5.4% and -4.85%, respectively.

Turning to `Fc1ccc(-c2nc3n(c2-c2ccncc2)CCS3)cc1`, the inhibition in assay [1] is 4.61%; in [2], 2.36%; in [3] it was 4.83%; in assay [4], 0.92%; in [5] it was 3.39%; in assay [6], 5.61%. Further, the inhibition in [7] came out at 14.5%; in [8], 2.5%; in assay [9], 1.57%; in assay [10], 1.65%; in [11], 0.86%; in assay [12], 1.02%. In addition, the inhibition in assay [13] is 1.42%; in [14], -3.82%; in [15], -3.6%; in [16], -0.22%; in assay [17], -0.79%; in [18], 6.24%. Besides, the inhibition was 3.74% in assay [19] and 3.72% in assay [20].
